An excerpt weighted towards active compounds, which were near 6.7% of everything screened.
Pf Dd2 growth: blocks growth of Plasmodium falciparum Dd2 parasites; hit rate 2.3% among 94,000; AID 1159554; P. falciparum Dd2 growth, SYBR Green, 72 h; hits give low values; activity change, % at 10 µM; in the data active means activity change below about -80%
C diff HTS: C. difficile growth inhibition; AID 1259249; Clostridium difficile clinical isolate growth, OD600, 24 h; hits give low values; growth activity, negative = inhibition, % at 16 µg/mL (by protocol); hit rate 0.25% among 86,000;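 active means mean growth activity at or below -80% and every replicate also at or below -80%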;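 further: 0% = DMSO wells and -100% = levofloxacin 16 µg/mL wells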
T cruzi growth-1: inhibitors of T. cruzi proliferation; T. cruzi beta-gal in NIH3T3, GalScreen luminescence, 90 h; inhibition, % at 8.34 µM; hit rate 5.9% among 77,000; AID 624255;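 active means mean inhibition above about 93%, with at least 55% of replicates each passing it, limit read from the data, passing the limit was not always enough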
T cruzi growth-2: Trypanosoma cruzi proliferation inhibition; inhibition, % at 8.35 µM; hit rate 72% among 5,600; T. cruzi beta-gal in NIH3T3, GalScreen luminescence, 90 h; shares compounds with T cruzi growth-1;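 active means mean replicate inhibition above about 95% and at least 55% of replicates individually reaching it, limit read from the data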
T cruzi growth-3: blocks T. cruzi growth in NIH3T3 host cells; shares compounds with T cruzi growth-1; T. cruzi beta-gal in NIH3T3, GalScreen luminescence, 90 h; inhibition, % at 2.09 µM; hit rate 21% among 5,600; AID 651740;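 active means mean inhibition above about 95%, with at least 55% of replicates also reaching it, limit read from the data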;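 further: plate controls were neutral control median for no effect and positive control median for full effect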
3T3 cytotox: NIH/3T3 (mouse) viability loss; shares compounds with T cruzi growth-1; NIH/3T3 viability, CellTiter-Glo ATP luminescence, 90 h; cytotoxicity (signal decrease), % at 8.35 µM; hit rate 14% among 5,600; AID 651742;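 active means mean signal decrease across replicates above about 35% based on untreated-well scatter, with enough replicates individually passing, limit read from the data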;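 further: 0% = median of neutral control wells and 100% = median of positive control wells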
3T3 cytotox 2: NIH/3T3 (mouse) viability loss. shares compounds with T cruzi growth-1. NIH/3T3 viability, CellTiter-Glo ATP luminescence, 90 h. inhibition, % at 24.9 µM. hit rate 56% among 5,600. AID 651744;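 active means mean loss of cell viability signal at or above a set limit, and enough replicates individually reaching it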;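 further: 0% = median of neutral control wells and 100% = median of positive control wells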
The depositor's hits bear a star.

How did CN(C)C(=O)c1ccc(-c2ccc3c(c2)[C@@H]2[C@@H](CCN2C(=O)Cc2ccccn2)[C@@H](CO)N3C)cc1 do in these assays?
Pf Dd2 growth: -71; C diff HTS: -3; T cruzi growth-1: 93

Results for COc1ccc(-c2cn(CC[C@@H]3CC[C@H](NC(=O)Nc4ccc(F)cc4)[C@@H](CO)O3)nn2)cc1 ?
Pf Dd2 growth: 16; C diff HTS: -3

How did O=S(=O)(N[C@H]1CC[C@@H](CCn2cc(-c3cccc(F)c3)nn2)O[C@@H]1CO)c1ccc(F)cc1 do in these assays?
C diff HTS: -5

How did O=C(C[C@@H]1CC[C@@H]2[C@H](COC[C@@H](O)CN2C(=O)Nc2ccc(Cl)cc2)O1)NCCc1ccncc1 do in these assays?
Pf Dd2 growth: 19; C diff HTS: 46; T cruzi growth-1: 119*; T cruzi growth-2: 94; T cruzi growth-3: 80; 3T3 cytotox: -14; 3T3 cytotox 2: -8

Results for Cc1ccc(-c2ccc([C@H]3[C@H]4CN(C(=O)Nc5ccccc5)CCCCN4[C@H]3CO)cc2)cc1 ?
Pf Dd2 growth: 17; C diff HTS: 49; T cruzi growth-1: 109*; T cruzi growth-2: 107*; T cruzi growth-3: 43; 3T3 cytotox: 21; 3T3 cytotox 2: 91*

Results for C[C@H](CO)N1C[C@H](C)[C@@H](CN(C)C(=O)Nc2cccc3ccccc23)OCCCC[C@H](C)Oc2ccc(NC(=O)C3CCCCC3)cc2C1=O ?
Pf Dd2 growth: -75; C diff HTS: -14; T cruzi growth-1: 64

How did C[C@H]1CN([C@@H](C)CO)C(=O)c2cc(NC(=O)c3ccncc3)ccc2O[C@H]1CN(C)C(=O)NC1CCCCC1 do in these assays?
Pf Dd2 growth: 11; C diff HTS: -2

How did CCC(=O)N(C)C[C@@H]1Oc2ncc(C#CCC(C)C)cc2C(=O)N([C@H](C)CO)C[C@@H]1C do in these assays?
Pf Dd2 growth: 23; C diff HTS: -7; T cruzi growth-1: 80

How did COc1ccc(NC(=O)N2CCCCN3[C@H](CO)[C@@H](c4ccc(C#CCC(C)C)cc4)[C@@H]3C2)cc1 do in these assays?
Pf Dd2 growth: -69; C diff HTS: -2; T cruzi growth-1: 105*; T cruzi growth-2: 106*; T cruzi growth-3: 56; 3T3 cytotox: 39*; 3T3 cytotox 2: 104*

Results for O=C(C[C@@H]1CC[C@H]2[C@@H](COC[C@@H](O)CN2Cc2cc(F)ccc2F)O1)N[C@H]1CCN(Cc2ccccc2)C1 ?
Pf Dd2 growth: -24; C diff HTS: 1; T cruzi growth-1: 49

How did Cc1ccc(S(=O)(=O)N(C)C[C@@H]2Oc3cc(C#Cc4ccccc4)ccc3S(=O)(=O)N([C@H](C)CO)C[C@H]2C)cc1 do in these assays?
Pf Dd2 growth: -59; C diff HTS: 2

Results for Cc1noc(C)c1NC(=O)N(C)C[C@@H]1Oc2ccc(NS(=O)(=O)c3cccs3)cc2CC(=O)N([C@H](C)CO)C[C@H]1C ?
Pf Dd2 growth: 18; C diff HTS: 16; T cruzi growth-1: -10

How did CO[C@H](CN(C)S(=O)(=O)c1ccc(F)cc1)[C@H](C)CN(Cc1ccccc1Cl)[C@H](C)CO do in these assays?
Pf Dd2 growth: -45; T cruzi growth-1: 53

How did CN(C)C(=O)[C@H]1[C@H](CO)[C@H]2Cn3c(cccc3=O)[C@@H]1N2C(=O)c1ccc(F)cc1 do in these assays?
C diff HTS: 6; T cruzi growth-1: 185*; T cruzi growth-2: 4; T cruzi growth-3: -5; 3T3 cytotox: -17; 3T3 cytotox 2: -8

Results for O=C(Nc1cccc(F)c1)N1CCCCN2[C@H](CO)[C@H](c3ccc(-c4ccccc4F)cc3)[C@H]2C1 ?
Pf Dd2 growth: -28; C diff HTS: -29; T cruzi growth-1: 101*; T cruzi growth-2: 104*; T cruzi growth-3: 112*; 3T3 cytotox: 117*; 3T3 cytotox 2: 104*

What do the screens show for `CN(C)C(=O)c1ccc(-c2ccc([C@@H]3[C@@H](CO)N4CCCCN(Cc5cccnc5)C[C@H]34)cc2)cc1`?
Pf Dd2 growth: 4; C diff HTS: 7; T cruzi growth-1: 12

Screening data: PubChem BioAssay, Broad Institute
